An excerpt weighted towards active compounds, which were near 2.7% of everything screened.
IDH1 R132H inh: inhibitors of human mutant IDH1 R132H | O75874 | IDH1-R132H enzyme, NADPH consumption, diaphorase/resazurin fluorescence | Potency, µM (top dose mostly 76.6 µM), for inactives: at the top dose activity change, negative = inhibition, most hits filed as inhibitors | 390,000 tested, 0.093% active | AID 602179; further: potency means the concentration at half of the fitted maximal effect; on the % scale 0 is the no-effect control and ±100 the full control effect; nearly all actives have a fitted effect of over 65% in size
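IDH1-R132H (0.5 ug/mL dispensed) in pH 7.5 Tris buffer was preincubated 30 min with compound, then given a substrate mix of 0.016 mM NADPH and 2 mM alpha-KG for 80 min at room temperature; remaining NADPH was read by diaphorase/resazurin fluorescence.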
ALOX12 inh: blocks human arachidonate 12S-lipoxygenase; P18054; purified 12hLO, xylenol orange hydroperoxide absorbance; Potency, µM (highest dose often 108 µM), for inactives: top-dose activity change, negative = inhibition, hits mostly inhibitors; 580,000 tested, 1.1% active; further: potency means the concentration at half of the fitted maximal effect; on the % scale 0 is the no-effect control and ±100 the full control effect
Target sequence (P18054 whole entry, looked up): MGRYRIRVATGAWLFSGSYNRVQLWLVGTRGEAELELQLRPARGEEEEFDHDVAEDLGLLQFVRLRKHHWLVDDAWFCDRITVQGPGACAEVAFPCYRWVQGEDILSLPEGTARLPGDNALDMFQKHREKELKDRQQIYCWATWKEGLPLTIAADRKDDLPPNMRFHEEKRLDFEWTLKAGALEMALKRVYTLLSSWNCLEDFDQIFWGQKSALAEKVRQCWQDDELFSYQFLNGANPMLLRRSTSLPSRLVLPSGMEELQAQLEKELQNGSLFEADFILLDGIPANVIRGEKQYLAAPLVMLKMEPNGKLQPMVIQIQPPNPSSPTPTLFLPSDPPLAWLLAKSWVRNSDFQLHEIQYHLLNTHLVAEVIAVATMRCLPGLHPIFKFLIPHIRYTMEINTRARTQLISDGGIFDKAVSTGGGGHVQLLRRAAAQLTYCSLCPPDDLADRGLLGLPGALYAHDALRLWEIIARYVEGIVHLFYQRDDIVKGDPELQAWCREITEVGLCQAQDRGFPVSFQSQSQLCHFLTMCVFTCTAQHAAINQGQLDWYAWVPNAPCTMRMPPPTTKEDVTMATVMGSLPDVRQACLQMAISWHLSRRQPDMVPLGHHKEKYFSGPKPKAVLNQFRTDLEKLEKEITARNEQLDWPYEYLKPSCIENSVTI
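Purified human 12hLO (150 nM final) in 25 mM Hepes, 0.01% Triton X-100, pH 7.0 was preincubated 15 min at room temperature with compound. Then 40 uM arachidonic acid was added, 30 min. Hydroperoxide was read by Fe-XO absorbance ratio 573/405 nm.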
A549 viability: kills or reduces viability of A549 cells in Nrf2 counter-screen. A549 ARE-Fluc cells, CellTiter-Fluor viability, 18-24 h. Potency, µM (doses to about 46 µM), for the others: at the highest dose activity change, negative = cytotoxicity, most hits filed as inhibitors. 390,000 tested, 0.16% active. AID 504648; further: potency means the concentration at half of the fitted maximal effect; on the % scale 0 is the no-effect control and ±100 the full control effect
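A549 ARE-Fluc cells in 5% FBS OPTI-MEM, 5000 cells/well, rested 2 h then exposed to compounds in concentration-response for 18-24 h at 37 °C. Viability by CellTiter-Fluor fluorescence (Ex 405/Em 525) after 30 min; luciferase luminescence (BugLite, 15 min, RT) read afterwards.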
LDHA inh: inhibitors of human lactate dehydrogenase A. 480,000 tested, 0.15% active. P00338. purified LDHA, NADH/diaphorase-resazurin fluorescence; stronger effect = lower value. activity change, % (values are at about 110 or 230 µM); in the data active means activity change below about -30%; inconclusive means mostly about -25% to -30%;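 further: plate controls were DMSO wells for no effect and wells without enzyme for full effect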
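Human LDH5 at 2 nM final in Tris HCl pH 7.4 with 0.06 mM NADH and 0.2 mM pyruvate, reacted 5 minutes at room temperature. Remaining NADH coupled via diaphorase/resazurin; resorufin fluorescence read at 0 and 20 minutes, normalized to enzyme-free and DMSO wells.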
Nrf2 block: inhibitors of Nrf2 signaling; Potency, µM (titrated, usually from 46 µM), without a hit: at the top dose activity change, negative = inhibition, usual class: inhibitors; 360,000 tested, 2.1% active; A549 ARE-Fluc reporter, luciferase luminescence, 18-24 h; further: potency means the concentration at half of the fitted maximal effect; on the % scale 0 is the no-effect control and ±100 the full control effect; nearly all actives have a fitted effect of over 60% in size
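Nrf2 function is reported as luminescence of an ARE-controlled luciferase in A549 cells. Compounds were tested at several concentrations, and a CellTiter-Fluor read on the same wells flagged cytotoxicity.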
Nrf2 activator: activates Nrf2 signaling | AREc32 ARE-luciferase reporter (MCF7-derived line), luminescence, 24 h | Potency, µM (top dose mostly 46.1 µM), without a hit: at the highest dose activation, hits mostly activators | AID 624171 | 410,000 tested, 0.31% active; further: potency means the concentration at half of the fitted maximal effect; % of control where 0% means no effect; nearly all actives have a fitted effect of over 65% in size
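ARE-driven firefly luciferase activity in AREc32 cells measured after a 24 hr compound exposure at 37 deg C, using Steady-Glo reagent and a 30 min room-temperature hold.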
* marks the source's active call; other numbers are inactive results; u = inconclusive; x = no result given; [ ] = another dose, or the depositor's remark. Unless noted, the call rests on the fitted dose curve; in most records, active means well fitted curve in the direction sought with a large enough effect; inconclusive means small, poorly fitted or top-dose-only effect, or another doubt; inactive means no such curve, though single readings can be large; an effect the other way counts as inactive or inconclusive.

SMILES	IDH1 R132H inh	ALOX12 inh	A549 viability	LDHA inh	Nrf2 block	Nrf2 activator
CC(Oc1cc(Cl)ccc1Cl)C(=O)Nc1ccnn1C(C)C (stereo not drawn)	x	11%	x	2	x	x
NC(=O)c1ccsc1NC(=O)c1cccs1	22%	-4%	-3%	-4	24%	u
CCOC(=O)c1ccccc1N/C=C/C(=O)c1ccccc1	4%	0%	-1%	-4	u	10µM*
COC(=O)c1ccc(N2C(=O)Cc3cc(OC)c(OC)cc3C2c2ccc(OC)cc2)cc1 (stereo not drawn)	x	-2%	x	4	x	x
COc1ccc(OC)c(C(=O)CC2OC(=O)c3ccccc32)c1 (stereo not drawn)	6%	-34%	-10%	-3	-5%	13µM*
CCC1S/C(=N/N=C/c2ccco2)N(Cc2ccccc2C)C1=O (stereo not drawn)	1%	u	-2%	-4	-6%	10%
CCCNC(=O)Cc1c(C)n(C(=O)c2ccc(Cl)cc2)c2ccc(OC)cc12	-20%	-6%	-20%	0	18µM*	0%
CN1CCN(c2ccc(Nc3c4ccccc4nc4ccccc34)cc2)CC1	x	u	x	8	x	x
O=C(Cc1ccc(-c2ccccc2)cc1)NCCc1c[nH]c2ccccc12	x	11%	x	0	x	x
Cc1ccc(S(=O)(=O)CS(=O)(=O)c2ccc(C)cc2)cc1	1%	7%	-1%	-5	-13%	0%
CN(Cc1ccc(OC(F)F)cc1)C(=O)C1CCN(S(=O)(=O)c2ccc3c(c2)OCCO3)CC1	-5%	-9%	-2%	-3	23µM*	4%
CCN(c1ccccc1)S(=O)(=O)c1cccc(C(=O)OC2CCCCC2=O)c1 (stereo not drawn)	x	2%	x	0	x	x
COc1cccc(/C=C2\SC(=S)N(C(C)C(=O)NC3C=CS(=O)(=O)C3)C2=O)c1 (stereo not drawn)	-10%	-10%	3%	-2	2%	18µM*
O=C(N/N=C/c1ccc(Br)s1)C(c1ccccc1)c1ccccc1	x	15%	x	7	x	x
O=C(O)CCN1C(=O)/C(=C\c2cccc(OCC(=O)Nc3ccc(Cl)cc3)c2)SC1=S	-17%	u	-6%	-23	11%	u
COc1ccc(C(NCC(=O)NC(C)c2ccc(Cl)cc2)c2ccccc2)cc1 (stereo not drawn)	3%	u	u	-15	15µM*	4%
Cc1ccc(Cl)cc1Nc1nc(-c2sc(NC(=O)C(C)(C)C)nc2C)cs1	0%	u	3%	0	12µM*	0%
CC(C)(C)c1ccc(C2C(C(=O)c3ccco3)=C(O)C(=O)N2CC2CCCO2)cc1 (stereo not drawn)	10%	22µM*	-7%	-2	u	0%
O=C(CN1CCOCC1)NN=Cc1ccc([N+](=O)[O-])o1	x	1%	x	x	x	-1%
CCC(C)NC(=S)Nc1ccccc1 (stereo not drawn)	-5%	u	-10%	-12	-17%	0%
CC(Sc1ccc2c(c1)OCCO2)C(=O)Nc1ccc(C#N)cc1 (stereo not drawn)	x	-20%	x	-1	x	x
Cc1cc(NS(=O)(=O)c2ccc(NC(=S)NC(=O)c3ccc(F)cc3)cc2)no1	23%	25µM*	0%	-7	-5%	-2%
COC(=O)c1ccsc1NC(=O)CSc1nnnn1-c1ccccc1SC	4%	-3%	-20%	1	21µM*	4%
COC(=O)c1cc(-c2ccc(C)o2)nc2ccccc12	5%	6.3µM*	23%	-15	u	2%[9.22 µM]
CN(C)C1CCN(Cc2cc(COCc3ccccc3)c3cccnc3c2O)C1 (stereo not drawn)	x	x	-12%	10	21µM*	4%
COC(=O)c1cc(OC(=O)Cc2cccc3ccccc23)cc(C(=O)OC)c1	x	u	x	8	x	x
COc1ccc(-n2nnnc2SCC(=O)c2ccc(O)c(O)c2)cc1	-9%	4.5µM*	-19%	13	u	0%

Bioassay records (PubChem)
